Laboratory results as given in ChEMBL document CHEMBL4513139, “CO-ADD screening of University of Strathclyde (UK) compounds”.
Entries with a potency or affinity are not part of this list.

Legend:
Staphylococcus aureus = settings: Concentration 32 ug.mL-1; ASSAY_TEST Inhibition of Bacterial Growth; detection method Absorption (OD600); MEDIA CAMHB; plate type 384well; NBS; CORNING #3640; time 18 hr
Escherichia coli = settings: Concentration 32 ug.mL-1; ASSAY_TEST Inhibition of Bacterial Growth; detection method Absorption (OD600); MEDIA CAMHB; plate type 384well; NBS; CORNING #3640; time 18 hr

CCOP(=O)(OCC)C(Cc1cn(Cc2cnc(C)nc2N)nn1)C(=O)O.O=C(O)C(F)(F)F (configuration not stated)
Inhibition (Staphylococcus aureus): 18.42%
Inhibition (Escherichia coli): -15.56%
